Experimental data from PubChem BioAssay (NCATS).
Records with an inconclusive call do not appear. Entries that show only a call come without a potency. Activity calls are given as the source filed them. Calls come from the whole dose curve; as a rule, active = well fitted inhibition curve with a large enough effect; inconclusive = small, poorly fitted or top-dose-only effect; inactive = no such curve, though single readings can be large or run the other way.
Potency is the fitted concentration of half-maximal effect.

What follows are compounds tested against Muscarinic acetylcholine receptor M1 (Rattus norvegicus) (UniProt P08482) (assay: qHTS Assay for Antagonists of Acetylcholine Muscarinic M1 Receptor: Measurement of IP-One Response (AID 944; note: nearly all actives have a fitted effect of over 75% in size)). Settings: CHO-M1 cells, IP-One HTRF, antagonist mode; series mostly up to 46.1 µM.
Sequence of Muscarinic acetylcholine receptor M1 (Rattus norvegicus) (P08482 whole entry, looked up): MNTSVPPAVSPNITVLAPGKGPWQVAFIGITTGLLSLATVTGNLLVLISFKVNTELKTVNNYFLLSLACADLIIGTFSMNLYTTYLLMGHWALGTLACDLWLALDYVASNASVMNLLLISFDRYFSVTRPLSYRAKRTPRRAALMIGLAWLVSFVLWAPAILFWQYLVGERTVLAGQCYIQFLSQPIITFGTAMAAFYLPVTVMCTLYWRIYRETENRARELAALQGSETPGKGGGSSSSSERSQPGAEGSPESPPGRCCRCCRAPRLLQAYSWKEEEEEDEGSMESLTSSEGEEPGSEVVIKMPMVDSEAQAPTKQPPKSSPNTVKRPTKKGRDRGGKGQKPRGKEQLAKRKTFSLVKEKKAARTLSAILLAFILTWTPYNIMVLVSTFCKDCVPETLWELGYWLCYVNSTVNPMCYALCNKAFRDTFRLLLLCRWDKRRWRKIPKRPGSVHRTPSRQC
Source text: NIH Molecular Libraries Screening Centers Network [MLSCN]
NIH Chemical Genomics Center [NCGC]
Acetylcholine muscarinic M1 receptor is a G-protein coupled receptor (GPCR) coupling to the Gq G protein. It is mainly expressed in brain and functionally related to the learning and memory processes. The agonists of this receptor have the potential for the treatment of Alzheimer's disease and cognitive impairments associated with Schizophrenia.
Upon an activation of the M1 receptor, phosholipase C (PLC) is activated to produce inositol 1,4,5-trisphosphate (IP3) and diacyl glycerol (DAG). The IP3 is very rapidly hydrolyzed to IP2, IP1 and then inositol by a series of enzymes and Ca2+ is quickly pumped back into ER by the calcium pump on the ER membrane, which effectively switches off the IP3 and Ca2+ signaling. For compound screen, the changes in intracellular free Ca2+ concentration can be measured by the fluorescence calcium dye such as Fura-2, Fluo-3 and Fluo-4 with a fluorescence kinetic plate reader. IP1 or total IPs including IP1, IP2 and IP3 are usually measured as an alternative method for assessing the function of Gq-coupled GPCRs. We have applied a time-resolved fluorescence based (TR-FRET) IP1 assay in which an IP1 specific antibody is used to detect the labeled IP1 tracer. When the cell lysate contains the elevated IP1, the TR-FRET between the labeled antibody and IP1 tracer is disrupted resulting in a reduction in the total signal. Since the TR-FRET is used, a homogenous assay with out cell wash and medium change is possible which also can be miniaturized into the high density format for HTS.
We have obtained a M1-CHO cell line transfected with rat acetylcholine M1 receptor and optimized this IP-One assay with this cell line for compound screening as a counter-screen assay for other Gq-coupled GPCRs.
NCGC Assay Protocol Summary:
The CHO-M1 (CHO-M1) cell line transfected with the rat acetylcholine muscarinic M1 receptor was obtained from American Type Culture Collection (ATCC). The cells were maintained in call culture flasks with F12 Kaighn's media (Invitrogen) supplemented with 10 % FBS, 100 units/ml penicillin, 100 ug/ml streptomycin and 250 ug/ml geneticin (Invitrogen) at 37C, 5 % CO2 in a humidified atmosphere. At 90-95 % confluence, the cells were then detached in 15 ml 0.25 % trypsin by 3 minutes incubation at 37C and centrifuged at 1000 RPM to remove the trypsin solution. The resulting cell pellet was resuspended in the cell freezing media containing 10 % DMSO (Invitrogen) at a density of 4 x 10^7 cells/ml. The aliquots of cells at 0.5 - 1 ml per vial were frozen down slowly at 1 degree C/min using a Cryo 1 degree C freezing container in the presence of isopropanol (Nalgene Nunc, Rochster, NY) overnight in a -80C freezer. The frozen cells were then transferred to liquid nitrogen for the storage up to one year.
The resuspended frozen cells were plated at 3 ul/well with 2000 cells in the black, tissue culture treated, clear bottom 1536-well plates. The cells were cultured at 37C, 5 % CO2 for overnight to allow the cells recovering from the frozen state. 20 nl/well of compound in DMSO solution was added to the assay plate and incubated for 10 min. Carbachol was prepared in stimulation buffer (10mM Hepes, 1mM CaCl2, 0.5 mM MgCl2, 4.2 mM KCl, 146 mM NaCl, 5.5 mM glucose 50mM LiCl 50mM pH7.4) which was added to the assay plate at 1 ul/well. After an incubation with carbachol at 37C, 5 % CO2 for 30 min, all the wells in the assay plate were added with 1 ul/well of d2 conjugated IP1 (d2-IP1) and 1 ul/well of Eu+ cryptate conjugated anti-IP1 antibody (Eu+-Ab), both from the IP-One kit (Cisbio USA., Inc.). After 10 min incubation at the room temperature, the assay plates were measured in the HTRF detection mode in ViewLux plate reader (Ex=337 nm. Em(1)=620 and Em(2)=665 nm)
1536-well assay protocol:
(1) 4 ul/well containing 2000 M1-CHO cells in 1536 tissue culture treated white plate
(3) Add 23 nl compound diluted in DMSO
[…]
In the case of Nc1nc2ccc(Cl)cc2c2nc(-c3ccco3)nn12, the Potency is reported as “inactive”. In the case of NCCCCN=C(N)N, the Potency is reported as “inactive”. In the case of COc1ccccc1N1CCN(CCN(C(=O)c2ccc(F)cc2)c2ccccn2)CC1, the Potency is reported as “inactive”. CCN(CC)CCCCCCCCOC(=O)c1cc(OC)c(OC)c(OC)c1 was tested, and the Potency was 2.82 µM (active). For C/C(=C\c1ccc(C(=O)O)cc1)c1ccc2c(c1)C(C)(C)CCC2(C)C, the Potency was “inactive”. CC[C@H](NC(=O)c1c(C)c(-c2ccccc2)nc2ccccc12)c1ccccc1 was tested, and the Potency was “inactive”. CC(=O)NCCc1c[nH]c2ccc(O)cc12 was tested, and the Potency was “inactive”. For O=c1[nH]c2cc(Cl)ccc2c(O)c1-c1ccc(Oc2ccccc2)cc1, the Potency was “inactive”. For N#Cc1cc2nc(O)c(O)nc2cc1[N+](=O)[O-], the Potency was “inactive”. N[C@@H](CS(=O)O)C(=O)O was tested, and the Potency was “inactive”. For CC(=O)N[C@@H](Cc1c[nH]c2ccccc12)C(=O)OCc1cc(C(F)(F)F)cc(C(F)(F)F)c1, the Potency was “inactive”. With COc1ccc2c(c1)c(CC(=O)O)c(C)n2Cc1ccc(Cl)cc1 the Potency was “inactive”. In the case of CC(=O)C(C)=O, the Potency is reported as “inactive”. CC(C)(CO)Cc1cc(C(C)(C)C)c(O)c(C(C)(C)C)c1 was tested, and the Potency was “inactive”. In the case of O=[N+]([O-])c1cccc2cn[nH]c12, the Potency is reported as “inactive”. With C[N+](C)(C)CC=O the Potency was “inactive”. In the case of O=c1[nH]c(=O)c2nc3ccccc3nc2[nH]1, the Potency is reported as “inactive”. For O=C(O)/C(=C/c1c(C(=O)O)[nH]c2cc(Cl)cc(Cl)c12)c1ccccc1, the Potency was “inactive”. For O=C(O)C1=CC(=C(c2ccc(O)c(C(=O)O)c2)c2ccc(O)c(C(=O)O)c2)C=CC1=O, the Potency was “inactive”. O=C(O)c1cc(=O)cc(C(=O)O)[nH]1 was tested, and the Potency was “inactive”. In the case of O=C(O)c1ccccc1Nc1cccc(OCc2ccc3ccccc3n2)c1, the Potency is reported as “inactive”. In the case of Cn1cc(C(=O)OCC2CCN(CCNS(C)(=O)=O)CC2)c2ccccc21, the Potency is reported as “inactive”. CC(N)=O was tested, and the Potency was “inactive”. For Cc1nc(N=Nc2ccc(C(=O)O)cc2)c(COP(=O)(O)O)c(C=O)c1O, the Potency was “inactive”. CCSC(=N)N was tested, and the Potency was “inactive”. For O=C(O)/C=C/c1ccc(O)c(O)c1, the Potency was “inactive”. In the case of Nc1ncnc2c1ncn2C1CCCC1, the Potency is reported as “inactive”. With CSC(=N)N the Potency was “inactive”. With C[C@H](NC(=O)/C(C#N)=C/c1ccc(O)c(O)c1)c1ccccc1 the Potency was “inactive”. For NCCS(=O)O, the Potency was “inactive”. In the case of O=c1onc2cnc3ccccc3n12, the Potency is reported as “inactive”. With C#CCn1c(=O)c2c(ncn2C)n(C)c1=O the Potency was “inactive”. In the case of N=C(N)SCCN, the Potency is reported as “inactive”. CN[C@H](CC(=O)O)C(=O)O was tested, and the Potency was “inactive”. CCCCCCN(CCCCCC)C(=O)Cc1c(-c2ccc(F)cc2)[nH]c2ccccc12 was tested, and the Potency was “inactive”. COc1ccc(C(=O)NCc2cccnc2)cc1C(=O)NCc1cccnc1 was tested, and the Potency was “inactive”. N[C@H](C(=O)O)c1cc(O)cc(O)c1 was tested, and the Potency was “inactive”. For CCCC(=O)NCCc1c2n(c3ccc(OC)cc13)CCCc1ccccc1-2, the Potency was “inactive”. With N=C(N)SCCc1cnc[nH]1 the Potency was “inactive”. With O=C(O)c1cc2cc(F)ccc2[nH]1 the Potency was “inactive”.
